Results on 22 molecules are retold here after PubChem BioAssay (NCATS).

Active and inactive are the calls of the source. Where a call stands in place of a potency, no number is given. Calls come from the whole dose curve; as a rule, active = well fitted inhibition curve with a large enough effect; inconclusive = small, poorly fitted or top-dose-only effect; inactive = no such curve, though single readings can be large or run the other way.

Single-stranded DNA cytosine deaminase (Homo sapiens), sequence (Q9GZX7 whole entry, looked up): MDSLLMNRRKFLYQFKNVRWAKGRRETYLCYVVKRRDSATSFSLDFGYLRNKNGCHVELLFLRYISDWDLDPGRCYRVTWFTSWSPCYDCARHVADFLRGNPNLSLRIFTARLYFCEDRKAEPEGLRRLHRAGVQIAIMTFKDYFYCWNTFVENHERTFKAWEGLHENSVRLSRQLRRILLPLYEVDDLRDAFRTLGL

For the assay, the target named is Single-stranded DNA cytosine deaminase (Homo sapiens) (UniProt Q9GZX7). Briefly: Validation qHTS assay for inhibitors of Activation Induced Cytidine Deaminase (AID): AID signal (AID 1347429). The following applies: Recombinant AID, FRET ssDNA deamination with UDG, fluorescence; series mostly up to 115 µM. In a few lines:
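Compounds (final up to 114 uM) preincubated with AID plus UDG; 250 nM DJC20/DJC23 substrate mix (4x stock) added, 4 hr at room temperature, then NaOH, 30 min. Read 1 fluorescence at 540 nm excitation, 590 nm emission.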
(In qHTS, concentration-response curves come from the screen itself.)
Regarding `CN(C)C(=O)/N=N/C(=O)N(C)C`, the Potency entry is “inactive”.

In the case of `Cc1cccc(C(=O)NCN2CCN(c3ccccc3C#N)CC2)c1`, the Potency result is “inactive”.

For the molecule `CSC(=N)N`, the Potency entry was “inactive”.

Turning to `COc1ccc2c(c1)c(CC(=O)O)c(C)n2C(=O)c1ccccc1`, the Potency entry is “inactive”.

Regarding `COc1ccc2c(c1)CCC1C2CC[C@@]2(C)C1CC[C@@H]2NCCCCCCN1C(=O)C=CC1=O` (some centres not stated), the Potency entry is “inactive”.

Consider `O=C(O)c1cccnc1C(=O)O`, for which the Potency entry was “inactive”.

Take `Cc1cc2c(cc1Cl)N(C(=O)Nc1ccnc3ccccc13)CC2`: the Potency result was “inactive”.

With `Nn1nnc2ccccc21`, the Potency result is “inactive”.

As for `O=C(O)C1=CCCN(CCON=C(c2ccccc2)c2ccccc2)C1`, the Potency entry was “inactive”.

On to `N[C@H]1CONC1=O`, for which the Potency entry is “inactive”.

As for `N[C@@H](CS(=O)O)C(=O)O`, the Potency entry is “inactive”.

For `O=C(OCCN1CCOCC1)C1(c2ccccc2)CCCCC1`, the Potency result was “inactive”.

With `C#CCn1c(=O)c2c(ncn2C)n(C)c1=O`, the Potency result is “inactive”.

As for `CNc1cc(NS(=O)(=O)c2ccc(N)cc2)nc(NC)n1`, the Potency result was “inactive”.

In the case of `CCC(=O)N1CCN(C(=O)c2ccccc2)CC1`, the Potency result is “inactive”.

Take `CC(=O)[C@H]1CCC2C3CC=C4C[C@@H](OS(=O)(=O)O)CC[C@]4(C)C3CC[C@@]21C` (some centres not stated): the Potency result was “inactive”.

`COc1cc(CC(=O)O)ccc1O`: the Potency entry is “inactive”.

On to `N[C@H](C(=O)O)c1cc(O)cc(O)c1`, for which the Potency entry was “inactive”.

With `CCCCCC[C@@H]([C@@H](C)O)n1cnc2c(N)ncnc21`, the Potency result is “inactive”.

`OC1(c2ccc(Cl)cc2)CCN(Cc2c[nH]c3ccccc23)CC1`: the Potency entry is “inactive”.

For `CC(C)[C@@H]1CC[C@@H](C)C[C@@H]1P(=O)(c1ccccc1)c1ccccc1`, the Potency result was “inactive”.

`NC[C@@H]1O[C@H](c2ccccc2)Cc2c1ccc(O)c2O`: the Potency result was “inactive”.
